From PubChem BioAssay (NCATS)
Records with an inconclusive call do not appear. A call without a number means that no potency is given here. The source made the active and inactive calls. Calls follow the shape of the dose curve; as a rule, active = well fitted curve in the direction sought with a large enough effect; inconclusive = small, poorly fitted or top-dose-only effect, or another doubt; inactive = no such curve, though single readings can be large; an effect the other way counts as inactive or inconclusive.

How the values were obtained:
[1] = qHTS for Inhibitors of Plasmodium falciparum (DD2) proliferation (AID 504314);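 also: parasite DNA measured by SYBR Green fluorescence after red cell lysis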
In short: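 Parasite proliferation measured as SYBR Green signal from Plasmodium DNA, mature erythrocytes lacking DNA. 72 h incubation, 37C; activity scaled between vehicle and 0.29 uM artemisinin, with correction from vehicle-only plates.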

[2] = qHTS for Inhibitors of Plasmodium falciparum (GB4) proliferation (AID 504315); also: nearly all actives have a fitted effect of over 50% in size
In short: (§1)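 Parasite growth measured as SYBR Green DNA fluorescence (ex 485, em 535 nm) after overnight lysis following 72 h culture at 37 °C, 0.3% parasitemia, 2.5% hematocrit. Values normalized against DMSO and 0.29 uM artemisinin controls, with plate-stack correction.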

[3] = qHTS for Inhibitors of Plasmodium falciparum (7G8) proliferation (AID 504316); also: nearly all actives have a fitted effect of over 65% in size; also: potency is read from the fitted curve at half-maximal effect
In short: as §1

[4] = qHTS for Inhibitors of Plasmodium falciparum (HB3) proliferation (AID 504318); also: nearly all actives have a fitted effect of over 60% in size
In short: as §1

[5] = qHTS for Inhibitors of Plasmodium falciparum (CP250) proliferation (AID 504320)
In short: as §1

| Compound | Potency [1] | Potency [2] | Potency [3] | Potency [4] | Potency [5] |
| --- | --- | --- | --- | --- | --- |
| CCCCC1=CC2=CC(=O)C(C)(OC(=O)CC)C(=O)C2=CN1c1ccncc1 (centres undefined) | inactive | inactive | inactive | inactive | inactive |
| COC(=O)C1=C(C(=O)OC)[C@@H]2N(Cc3ccccc3)c3ccccc3[C@@]23CCC(=O)N(CC2CCCCC2)C3=N1 | inactive | inactive | inactive | inactive | inactive |
| C=CCN1C=C2C(=O)C(C)(OC(=O)CCC(=O)OC)C(=O)C(Br)=C2C=C1c1ccc(OC)cc1 (centres undefined) | inactive | inactive | inactive | inactive | inactive |
| C=CCN1C=C2C(=O)C(C)(OC(=O)c3cnc4ccccc4n3)C(=O)C=C2C=C1/C=C/COC (centres undefined) | inactive | inactive | inactive | inactive | inactive |
| CCCCC1=CC2=C(c3ccco3)C(=O)C(C)(OC(=O)c3ccc(OC)cc3)C(=O)C2=CN1C1CCCC1 (centres undefined) | inactive | inactive | inactive | inactive | inactive |
| CCCCC1=CC2=C(c3ccco3)C(=O)C(C)(OC(=O)c3ccc(OC)cc3)C(=O)C2=CN1CCOC (centres undefined) | inactive | inactive | inactive | inactive | inactive |
| COC(=O)C1=C(C(=O)OC)[C@@H]2Nc3ccccc3[C@@]23C[C@@H](C(=O)OC)N(C(=O)c2ccc(Br)cc2)C3=N1 | inactive | inactive | inactive | – | inactive |
| CCCCC1=CC2=CC(=O)C(C)(OC(=O)CC)C(=O)C2=CN1CCCN(CC)CC (centres undefined) | inactive | inactive | inactive | inactive | inactive |
| CCCCC1=CC2=CC(=O)C(C)(OC(=O)CC)C(=O)C2=CN1c1ccccc1 (centres undefined) | inactive | inactive | inactive | inactive | inactive |
| COC(=O)C1=C(C(=O)OC)[C@@H]2Nc3ccccc3[C@@]23C[C@@H](C(=O)OC)N(S(=O)(=O)c2cccs2)C3=N1 | inactive | inactive | inactive | – | inactive |
| CCCCC1=CC2=CC(=O)C(C)(OC(=O)CC)C(=O)C2=CN1c1ccc(OC)cc1 (centres undefined) | inactive | inactive | inactive | inactive | inactive |
| COC(=O)CCCC1=CC2=CC(=O)C(C)(OC(=O)CCc3ccccc3)C(=O)C2=CO1 (centres undefined) | inactive | inactive | inactive | – | inactive |
| CC#CCN1c2ccccc2[C@]23C[C@@H](C(=O)OC)N(C(C)=O)C2=NC(C(=O)OC)=C(C(=O)OC)[C@H]13 | inactive | inactive | inactive | – | inactive |
| COC(=O)CCCC1=CC2=CC(=O)C(C)(OC(=O)c3cccs3)C(=O)C2=CN1CC1CC1 (centres undefined) | inactive | inactive | inactive | inactive | inactive |
| CC(C)(C)OC(=O)NCCCC1=CC2=CC(=O)C(C)(OC(=O)c3cccs3)C(=O)C2=CO1 (centres undefined) | inactive | inactive | inactive | inactive | inactive |
| C=CCN1c2ccccc2[C@]23C[C@@H](C(=O)OC)N(C(=O)COCc4ccccc4)C2=NC(C(=O)OC)=C(C(=O)OC)[C@H]13 | inactive | inactive | inactive | inactive | inactive |
| CCOC(=O)N1C2=NC(C(=O)OC)=C(C(=O)OC)[C@@H]3N(C)c4ccc(OC)cc4[C@]23C[C@H]1C(=O)OC | inactive | inactive | inactive | inactive | inactive |
| C=CCN1c2ccccc2[C@]23C[C@@H](C(=O)OC)N(C(C)=O)C2=NC(C(=O)OC)=C(C(=O)OC)[C@H]13 | inactive | inactive | inactive | inactive | inactive |
| CCN(CC)CCCN1C=C2C(=O)C(C)(OC(=O)CCC(=O)OC)C(=O)C(Br)=C2C=C1c1ccc(OC)cc1 (centres undefined) | inactive | inactive | inactive | inactive | inactive |
| COC(=O)[C@@]1(C=C2c3ccc(F)cc3[C@@H](OC)[C@@H]2C)[C@@H]2CC=C[C@@H]21 | inactive | inactive | inactive | – | inactive |
| CC#CCN1c2ccccc2[C@]23C[C@@H](C(=O)OC)N(C(=O)c4ccco4)C2=NC(C(=O)OC)=C(C(=O)OC)[C@H]13 | inactive | inactive | inactive | inactive | inactive |
| COC(=O)CCC(=O)OC1(C)C(=O)C=C2C=C(C3CC3)N(C3CCCCC3)C=C2C1=O (centres undefined) | inactive | inactive | inactive | – | inactive |
| CCCCC1=CC2=CC(=O)C(C)(OC(=O)CC)C(=O)C2=CN1Cc1ccccc1 (centres undefined) | inactive | inactive | inactive | inactive | inactive |
| COC(=O)CCC(=O)OC1(C)C(=O)C=C2C=C(C3CC3)N(c3ccc(OC)cc3)C=C2C1=O (centres undefined) | inactive | inactive | – | – | inactive |
| COC(=O)C1=C(C(=O)OC)[C@@H]2N(C)c3ccc(OC)cc3[C@@]23C[C@@H](C(=O)OC)N(S(=O)(=O)c2ccc(Br)cc2)C3=N1 | inactive | – | 1.51 µM (active) | – | – |
